Reference: PubChem BioAssay (Tox21)
Inconclusive results are not listed. Entries that show only a call come without a potency. A number with no mark means an inactive call. Active and inactive are the calls of the source. The call rests on the fitted dose curve; in most records, active means well fitted curve in the direction sought with a large enough effect in the repeat runs; inconclusive means weak or mixed curves; inactive means no such curve, though single readings can be large; an effect the other way counts as inactive or inconclusive.

What was measured:
[1] = qHTS assay to identify small molecule agonists of the RXR signaling pathway - cell viability counter screen (AID 1159529); conditions: RXR-alpha-bla HEK293T viability, CellTiter-Glo, 16 h; series mostly up to 76.8 µM; further: nearly all actives have a fitted effect of over 50% in size; further: potency means the concentration at half of the fitted maximal effect
How it was run: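 Compounds dissolved in DMSO were pinned onto HEK 293T cells carrying a beta-lactamase reporter under RXR-alpha control and incubated 16 hr. Cytotoxicity was then quantified by CellTiter-Glo luminescence.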

[2] = qHTS assay to identify small molecule antagonists of the retinoid acid receptor (RAR) signaling pathway - cell viability counter screen (AID 1159551); conditions: C3RL4 cells viability, ATP luminescence (CellTiter-Glo), 6 h; series mostly up to 92.4 µM; further: nearly all actives have a fitted effect of over 35% in size
How it was run: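 ATP-based viability, C3RL4 cells, 6 h at 37 C with 1 uM final retinol co-added after compound; luminescence read 30 min post CellTiter-Glo, RT.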

[3] = qHTS assay to identify small molecule antagonists of the retinoic acid receptor (RAR) signaling pathway (AID 1159552; further: nearly all actives have a fitted effect of over 50% in size); conditions: C3RL4 RARE luciferase reporter, retinol-stimulated, 6 h; series mostly up to 92.4 µM
How it was run: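 Test chemicals and DMSO controls were pin-transferred onto C3RL4 cells a day after seeding; retinol (1 uM final) followed at once. Luminescent reporter output was quantified after 6 hr of co-incubation and 30 min with detection reagent.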

ClC1=C(Cl)C1(Cl)Cl
Potency [1]: inactive
Potency [2]: inactive

O=C(Nc1ccc(C(=O)O)c(O)c1)c1ccccc1
Potency [1]: inactive
Potency [2]: inactive

CCN(CC)CCOc1ccccc1C(=O)CCc1ccccc1
Potency [1]: 9.52 µM (active)
Potency [2]: inactive
Potency [3]: inactive

CCSC(=O)N(CC)CC
Potency [1]: inactive
Potency [2]: inactive

C1=CCC2CC=CC2C1 (stereo not given)
Potency [1]: inactive
Potency [2]: inactive

CC(=O)OCCC(C)CC(C)(C)C (stereo not given)
Potency [1]: inactive
Potency [2]: inactive

CC1=CC[C@@H]2C[C@H]1C2(C)C
activity change, negative = cytotoxicity [1]: -11.8% [at 15.8 µM]
activity change, negative = cytotoxicity [2]: -0.147% [at 19 µM]
activity, negative = inhibition [3]: 70.7% [at 19 µM]

c1ccc2sc(SSc3nc4ccccc4s3)nc2c1
activity change, negative = cytotoxicity [1]: -2.29% [at 15.8 µM]
activity change, negative = cytotoxicity [2]: 0.484% [at 19 µM]

O=c1[nH][nH]c(=O)c2cc([N+](=O)[O-])ccc12
Potency [1]: inactive
Potency [2]: inactive

O=CNNC=O
Potency [1]: inactive
Potency [2]: inactive

O=C(O)c1cc(Cl)cc(Cl)c1O
Potency [1]: inactive
Potency [2]: inactive

COC(C)(C)OC
Potency [1]: inactive
Potency [2]: inactive

Nc1nc(-c2ccc([N+](=O)[O-])cc2)cs1
Potency [1]: inactive
Potency [2]: inactive
Potency [3]: inactive

CC1=C2[C@@H]([C@H](C)CC[C@H]2/C=C(\C)C(=O)O)[C@H](O)C1
Potency [1]: inactive
Potency [2]: inactive

COc1cc(OC)c2ccc(=O)oc2c1
Potency [1]: inactive
Potency [2]: inactive

Cc1ccc2nc(N)[nH]c(=O)c2c1Sc1ccncc1
Potency [1]: inactive
Potency [2]: inactive

CCCCCCC(O)CCOC(C)=O (stereo not given)
Potency [1]: inactive
Potency [2]: inactive

CCCCCCCCCCCCCOS(=O)(=O)O
Potency [1]: 24.5 µM (active)
Potency [2]: inactive

CN1C(CSCC(F)(F)F)Nc2cc(Cl)c(S(N)(=O)=O)cc2S1(=O)=O (stereo not given)
Potency [1]: inactive
Potency [2]: inactive
Potency [3]: inactive

CC(CO)(CO)C(=O)O
Potency [1]: inactive
Potency [2]: inactive

CC(=O)Oc1cccc(O)c1
Potency [1]: inactive
Potency [2]: inactive

CC(=O)C(=O)CC(C)C
Potency [1]: inactive
Potency [2]: inactive

O=C(O)CNC(=O)c1ccccc1I
Potency [1]: inactive
Potency [2]: inactive

O=C(O)c1cccc(C[C@@H]2COc3ccc(OCc4nc5cc(F)ccc5s4)cc3[C@@H]2O)c1
Potency [1]: inactive
Potency [2]: inactive

O=C(O)CN1C(=O)c2cccc3cccc(c23)C1=O
Potency [1]: inactive
Potency [2]: inactive

C=C(C)C(=O)OCCC(F)(F)C(F)(F)C(F)(F)C(F)(F)C(F)(F)C(F)(F)F
Potency [1]: inactive
Potency [2]: inactive

CNS(=O)(=O)c1cc(C(=O)N2CCC(CCN3C4CCC3CC(n3c(C)nc5ccccc53)C4)(c3cccc(F)c3)CC2)c(Cl)cc1F (stereo not given)
Potency [1]: 6.16 µM (active)
Potency [2]: inactive

Cc1c[nH]c2ccccc12
Potency [1]: inactive
Potency [2]: inactive

COc1cc(C(C)=O)ccc1OCCCN1CCC(c2noc3cc(F)ccc23)CC1
Potency [1]: inactive
Potency [2]: inactive

O=C(C(=O)c1ccco1)c1ccco1
Potency [1]: inactive
Potency [2]: inactive

CC[C@H]1OC(=O)[C@H](C)[C@@H](O[C@H]2C[C@@](C)(OC)[C@@H](O)[C@H](C)O2)[C@H](C)[C@@H](O[C@@H]2O[C@H](C)C[C@H](N(C)C)[C@H]2O)[C@](C)(O)C[C@@H](C)/C(=N\OCOCCOC)[C@H](C)[C@@H](O)[C@]1(C)O
Potency [1]: inactive
Potency [2]: inactive

CCOC(=O)Oc1ccc(CCNC(=O)[C@H](CCSC)NC(C)=O)cc1OC(=O)OCC
Potency [1]: inactive
Potency [2]: inactive

CS(=O)(=O)c1ccc([C@@H](C[C@H]2CCC(=O)C2)C(=O)Nc2cnccn2)cc1Cl
Potency [1]: inactive
Potency [2]: inactive

CC(C)(C)C1(CCc2ccc(Cl)cc2)CO1 (stereo not given)
Potency [1]: inactive
Potency [2]: inactive

C=CC(=O)NC(C)C
Potency [1]: inactive
Potency [2]: inactive

CC1CCCO1 (stereo not given)
Potency [1]: inactive
Potency [2]: inactive

CCCCCCCC/C=C/C(=O)O
Potency [1]: inactive
Potency [2]: inactive

CCCCOCCOC(=O)c1cccnc1
Potency [1]: inactive
Potency [2]: inactive

Cc1cccc2sc(N)nc12
Potency [1]: inactive
Potency [2]: inactive
Potency [3]: inactive

COC(=O)c1sccc1S(N)(=O)=O
Potency [1]: inactive
Potency [2]: inactive
Potency [3]: inactive

CC1CCc2nccnc21 (stereo not given)
Potency [1]: inactive
Potency [2]: inactive
Potency [3]: inactive

CC(C)c1ccc(C#N)cc1
Potency [1]: inactive
Potency [2]: inactive
Potency [3]: inactive

COC(=O)Nc1nc2ccc(C(=O)C3CC3)cc2[nH]1
Potency [1]: inactive
Potency [2]: inactive
Potency [3]: inactive

C=Cc1ccc(OC(C)=O)cc1
Potency [1]: inactive
Potency [2]: inactive
Potency [3]: inactive

CC(C)Cc1ccc(CC(=O)O)cc1
Potency [1]: inactive
Potency [2]: inactive
Potency [3]: inactive

COC1CCC=CO1 (stereo not given)
Potency [1]: inactive
Potency [2]: inactive
Potency [3]: inactive

Cc1cccc(C)c1NC(=O)c1cc(S(N)(=O)=O)c(Cl)cc1O
Potency [1]: inactive
Potency [2]: inactive
Potency [3]: inactive

CC(C)C1CCC(C(=O)N[C@H](Cc2ccccc2)C(=O)O)CC1 (stereo not given in full)
Potency [1]: inactive
Potency [2]: inactive
Potency [3]: inactive
